The values that follow come from PubChem BioAssay (EPA / NIEHS).

The term AC50 denotes the concentration giving half of the maximal activity seen.

The structures appear in SMILES notation. Records with an inconclusive call do not appear. Active and inactive are the calls of the source. How the source made its calls, unless noted: active means hit-call score of the fitted dose curve at least 0.9, where 1 is the maximum; inactive means score below 0.9.

The target of experiment [1] is Myc proto-oncogene protein (Homo sapiens) (UniProt P01106). The experiment can be described thus: ATG_Myc_CIS: Attagene CIS-FACTORIAL HepG2 Assay for human Myelocytomatosis (Myc) Proto-Oncogene Transcription Factor (AID 2282990). The following applies: HepG2, Attagene cis-reporter transcription factor activity; actives raise or lower the signal. The method, boiled down:
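Multiplexed cis-reporter transcription in HepG2 cells after 24 h chemical treatment. Reporter mRNA measured by RT-PCR and capillary electrophoresis fluorescence; activity fitted bidirectionally against DMSO control.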

Experiment [2] can be described thus: ATG_NF_kB_CIS: Attagene CIS-FACTORIAL HepG2 Assay for human Nuclear Factor Kappa B (NF-kB) (AID 2282991). The note with it: HepG2 Attagene cis-factorial NF-kB reporter mRNA; actives raise or lower the signal. The method, boiled down:
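HepG2, transient multi-reporter transfection, cis promoter elements (endogenous TFs). 24 h exposure. Total RNA → RT → PCR → 6-FAM label → HpaI → CE. Gain/loss vs DMSO.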

The nature of experiment [3]: ATG_NRF2_ARE_CIS: Attagene CIS-FACTORIAL HepG2 Assay for human Nuclear Factor Erythroid 2 Related Factor 2 (NFR2) response to Antioxidant Response Elements (ARE) (AID 2282992). The note with it: HepG2 Attagene ARE/NRF2 reporter, transcription factor activity; actives raise or lower the signal. The method, boiled down:
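Endogenous transcription factor activity in human liver HepG2 cells is tracked via a cis-element-driven reporter within a multiplexed set. mRNA induction is read by RT-PCR and capillary electrophoresis after 24 h, with DMSO as baseline.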

Experiment [4] can be described thus: ATG_Oct_MLP_CIS: Attagene CIS-FACTORIAL HepG2 Assay for human Octamer-Binding Transcription Factor (Oct) (AID 2282993). The following applies: HepG2 Attagene cis-factorial Oct reporter, mRNA; actives raise or lower the signal. The method, boiled down: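 HepG2 cells transiently transfected with cis-promoter-driven multiplexed reporter transcription units, dosed for 24 h. Reporter mRNA quantified by RT-PCR, fluorescent labelling, HpaI digestion and capillary electrophoresis; bidirectional fits versus DMSO baseline.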

The target in experiment [5] is Cellular tumor antigen p53 (Homo sapiens) (UniProt P04637). Nature of the experiment: ATG_p53_CIS: Attagene CIS-FACTORIAL HepG2 Assay for human p53 Transcription Factor (AID 2282994). The note with it: HepG2 p53 cis-element reporter, Attagene mRNA; actives raise or lower the signal. The method, boiled down:
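Steps: transfect HepG2 with multiplexed cis reporter constructs; dose chemicals 24 h; extract RNA, reverse-transcribe, PCR-amplify reporter sequences; FAM-label, HpaI-digest, resolve fragments by CE. Activity fitted both directions relative to DMSO.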

Experiment [6] can be described thus: BSK_3C_TissueFactor: BioMAP Diversity Plus: 3C Assay for Tissue Factor Biomarker Activity (AID 2282997). The note with it: BioMAP 3C HUVEC, tissue factor biomarker readout; actives raise or lower the signal. The method, boiled down: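 Tissue factor on primary human umbilical vein endothelium was read by ELISA 24 h after dosing, gain or loss relative to DMSO. Cytotoxicity ran alongside via SRB (0.1%, TCA-fixed, 560 nm).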

A short description of experiment [7]: BSK_3C_uPAR: BioMAP Diversity Plus: 3C Assay for Urokinase-type plasminogen activator receptor (uPAR) Biomarker Activity (AID 2282998). The following applies: BioMAP 3C HUVEC, uPAR biomarker ELISA; actives raise or lower the signal. The method, boiled down:
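Human umbilical vein endothelial primary cells were exposed to test chemical for 24 h. Cell-surface uPAR was then quantified by ELISA, and responses were fitted bidirectionally against DMSO as negative control and baseline.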
In general terms: An ELISA detects its analyte on a solid surface through an enzyme-linked reagent.

A short description of experiment [8]: BSK_3C_VCAM1: BioMAP Diversity Plus: 3C Assay for Vascular cell adhesion molecule 1 (VCAM1) Biomarker Activity (AID 2282999). The note with it: BioMAP 3C HUVEC, VCAM1 ELISA, cytokine-stimulated; actives raise or lower the signal. The method, boiled down: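 Vascular primary endothelium (human umbilical vein) was exposed to chemicals and assayed 24 h later. VCAM-1 levels came from ELISA, with DMSO serving as baseline for bidirectional fitting.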

The nature of experiment [9]: BSK_4H_Eotaxin3: BioMAP Diversity Plus: 4H Assay for Eotaxin 3 Biomarker Activity (AID 2283000).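 On outcome: CCL26 protein level quantified by ELISA in parallel with SRB cytotoxicity check.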 The note with it: primary human endothelial cells (HUVEC); actives raise or lower the signal. The method, boiled down:
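Human umbilical vein endothelial cells (BSK_4H system) dosed with test chemical; Eotaxin-3 (CCL26) measured by ELISA 24 h after dosing. Bidirectional curve fitting relative to DMSO negative control as baseline.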

In experiment [10] the target is human Peroxisome Proliferator-activated Receptor alpha (PPARa), PPARA (gene 5465) (UniProt Q07869). Nature of the experiment: ATG_PPARa_TRANS: Attagene TRANS-FACTORIAL HepG2 Assay for human Peroxisome Proliferator-activated Receptor alpha (PPARa) (AID 2283001; active means hit-call score of the fitted dose curve at least 0.9, where 1 is the maximum;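 on AC50: potency for gain of reporter signal over DMSO so agonist or activator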). The method, boiled down: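 Cells (HepG2) are transfected with multiple reporter transcription units, exposed to chemical for 24 h, then total RNA is reverse-transcribed and amplified. Labelled products are quantified by capillary electrophoresis; induction is referenced to DMSO.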
human Peroxisome Proliferator-activated Receptor alpha (PPARa), PPARA (gene 5465), sequence (Q07869 whole entry, looked up): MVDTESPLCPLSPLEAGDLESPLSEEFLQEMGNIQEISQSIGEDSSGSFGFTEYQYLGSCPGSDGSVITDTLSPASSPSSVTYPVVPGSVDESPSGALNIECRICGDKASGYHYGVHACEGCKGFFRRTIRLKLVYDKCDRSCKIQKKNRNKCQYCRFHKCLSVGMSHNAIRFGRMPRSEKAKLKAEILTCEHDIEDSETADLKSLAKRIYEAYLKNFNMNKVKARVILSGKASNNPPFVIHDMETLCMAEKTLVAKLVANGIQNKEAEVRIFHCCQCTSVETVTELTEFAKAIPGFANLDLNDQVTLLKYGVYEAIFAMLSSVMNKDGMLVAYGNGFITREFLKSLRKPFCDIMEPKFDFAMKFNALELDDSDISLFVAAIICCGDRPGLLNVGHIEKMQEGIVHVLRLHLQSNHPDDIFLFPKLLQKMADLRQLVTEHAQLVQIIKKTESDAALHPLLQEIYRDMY

Myc proto-oncogene protein (Homo sapiens), sequence (P01106 whole entry, looked up): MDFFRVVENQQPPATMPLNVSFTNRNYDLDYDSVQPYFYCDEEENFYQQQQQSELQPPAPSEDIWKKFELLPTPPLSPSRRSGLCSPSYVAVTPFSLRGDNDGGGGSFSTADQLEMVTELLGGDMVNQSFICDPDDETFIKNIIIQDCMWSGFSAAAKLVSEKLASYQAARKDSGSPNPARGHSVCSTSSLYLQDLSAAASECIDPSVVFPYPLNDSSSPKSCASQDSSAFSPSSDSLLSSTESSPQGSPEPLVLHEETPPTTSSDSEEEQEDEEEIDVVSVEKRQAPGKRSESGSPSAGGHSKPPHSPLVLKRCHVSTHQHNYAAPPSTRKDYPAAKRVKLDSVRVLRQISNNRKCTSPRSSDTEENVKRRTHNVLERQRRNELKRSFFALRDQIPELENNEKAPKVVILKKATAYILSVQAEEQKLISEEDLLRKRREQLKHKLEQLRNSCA
Cellular tumor antigen p53 (Homo sapiens), sequence (P04637 whole entry, looked up, the tested form may be a part): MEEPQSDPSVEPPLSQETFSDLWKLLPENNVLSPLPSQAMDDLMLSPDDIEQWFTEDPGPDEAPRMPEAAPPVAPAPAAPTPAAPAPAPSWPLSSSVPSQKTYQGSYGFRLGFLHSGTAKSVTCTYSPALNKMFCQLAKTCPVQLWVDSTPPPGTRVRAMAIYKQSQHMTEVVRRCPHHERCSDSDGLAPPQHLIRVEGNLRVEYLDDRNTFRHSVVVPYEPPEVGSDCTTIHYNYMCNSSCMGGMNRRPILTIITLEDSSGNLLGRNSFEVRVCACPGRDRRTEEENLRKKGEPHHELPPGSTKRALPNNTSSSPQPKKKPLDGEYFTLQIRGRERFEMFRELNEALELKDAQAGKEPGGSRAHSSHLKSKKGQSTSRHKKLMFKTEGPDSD

In the case of `CCCCCCCCCCC`, the result in experiment [1], in [2], in experiment [3], in experiment [4], in experiment [5] and in experiment [6] was inactive. Moreover, the outcome in experiment [7], in experiment [8], in [9] and in [10] was inactive.

As to `Oc1ccc2ccccc2c1N=Nc1ccccc1`, the result in [1], in experiment [2], in experiment [4], in experiment [5], in [8] and in experiment [10] was inactive. Further, the AC50 in experiment [3] is 1.42 µM (active); in experiment [6], 6 µM (active); in experiment [9], 1.7 µM (active).

For the compound `CC(=O)Oc1ccccc1C(=O)O`, the compound was called inactive in experiment [1], in experiment [2], in experiment [5], in experiment [6], in experiment [7] and in [8]. Also, the result in experiment [9] and in [10] was inactive. Besides, the results for the AC50 in [3] and in [4] were 68 µM (active) and 177 µM (active), respectively.

As to `Cc1cccc([N+](=O)[O-])c1C`, the outcome in [1], in [2], in experiment [3], in [4], in experiment [5] and in experiment [6] was inactive. The result in experiment [7], in experiment [8] and in experiment [9] was inactive.

For the compound `CNCc1cc(F)ccc1Oc1ccc(Cl)c(Cl)c1`, the outcome in [1], in [2], in experiment [3], in [4], in [5] and in experiment [8] was inactive. For the same compound, the outcome in experiment [9] was inactive. Moreover, the AC50 in experiment [6] was 12.5 µM (active).

With `Cc1ccc2ncccc2c1`, the outcome in experiment [1], in experiment [2], in experiment [3], in [4], in experiment [5] and in experiment [6] was inactive. The outcome in experiment [7], in [8], in [9] and in [10] was inactive.

On to `CCCCN(CCCC)CCCC`, for which the call in experiment [1], in experiment [2], in experiment [3], in experiment [4], in experiment [5] and in experiment [6] was inactive. The outcome in experiment [7], in experiment [8], in [9] and in experiment [10] was inactive.

In the case of `CCCCC(CC)COC(=O)CC(C(=O)OCC(CC)CCCC)S(=O)(=O)O` (stereo not given), the outcome in experiment [1], in experiment [2], in [4], in experiment [5] and in experiment [10] was inactive. Moreover, the AC50 in [3] is 11.1 µM (active); in [6], 31.8 µM (active); in experiment [7] it was 31.1 µM (active); in [8] it was 38.9 µM (active); in experiment [9], 36.5 µM (active).

Take `COCCOCCOC`: the compound was called inactive in [1], in experiment [2], in experiment [3], in experiment [4], in [5] and in [6]. For the same compound, the outcome in experiment [8] and in experiment [9] was inactive.

Consider `O=[N+]([O-])C(CO)(CO)CO`, for which the call in experiment [1], in [2], in experiment [3], in [4], in experiment [5] and in [6] was inactive. Also, the result in experiment [8] and in experiment [9] was inactive.

Take `C=CCOC(=O)c1ccccc1C(=O)OCC=C`: the compound was classed as inactive in experiment [1], in experiment [2], in [4], in experiment [5], in experiment [6] and in experiment [7]. Further, the result in experiment [8], in [9] and in experiment [10] was inactive. Besides, the AC50 in experiment [3] is 27.2 µM (active).

Consider `CCNc1cccc(C)c1`, for which the outcome in [1], in [2], in [3], in experiment [4], in [5] and in experiment [6] was inactive. The result in [7], in experiment [8], in [9] and in experiment [10] was inactive.

Turning to `O=C(N[C@@H](Cc1ccccc1)[C@@H](O)C(=O)N1C[C@@H](O)[C@@H](O)C1)c1cc2cc(Cl)ccc2[nH]1`, the call in experiment [1], in [2], in [4], in experiment [5], in [6] and in experiment [7] was inactive. In addition, the result in experiment [8] and in [9] was inactive. Moreover, in [3], the AC50 is 91.9 µM (active).

With `NCC1(Cc2noc(=O)[nH]2)CCCCC1`, the compound was classed as inactive in experiment [1], in [2], in experiment [3], in experiment [4], in [5] and in experiment [6]. The outcome in experiment [8] and in experiment [9] was inactive.

Turning to `CCOC(=O)C(C)(C)Oc1ccc(Cl)cc1`, the outcome in experiment [1], in experiment [2], in [3], in experiment [4], in experiment [5] and in [6] was inactive. In addition, the outcome in [8] and in [9] was inactive. Also, the half-maximal activity concentration (AC50) in experiment [10] was 37.2 µM (active).

In the case of `O=C(OCCCCCOC(=O)c1ccccc1)c1ccccc1`, the result in experiment [1], in experiment [2], in experiment [3], in experiment [4], in experiment [5] and in experiment [6] was inactive. The result in experiment [8] and in experiment [9] was inactive.

On to `COc1cc(-c2nc(NC(=O)c3cc4cc(C)cc(C)c4n3CC(=O)O)sc2CCC2CCCCC2)c(OC)cc1Cl`, for which the call in experiment [1], in experiment [5] and in experiment [10] was inactive. In addition, the AC50 in experiment [2] is 26.7 µM (active); in experiment [3] it was 3.45 µM (active); in experiment [4], 5.48 µM (active); in [6], 2.98 µM (active); in experiment [7], 2.92 µM (active); in experiment [8] it was 4.86 µM (active). The AC50 in experiment [9] is 3.77 µM (active).

`CC1(C)CC(N=C=O)CC(C)(CN=C=O)C1` (stereo not given): the compound was classed as inactive in [1], in experiment [2], in experiment [3], in [4], in experiment [5] and in experiment [6]. Further, the outcome in [8] and in experiment [9] was inactive.

With `O=C(O)CCCCC(=O)O`, the compound was classed as inactive in experiment [1], in [2], in experiment [3], in [4], in experiment [5] and in experiment [6]. For the same compound, the outcome in [8] and in [9] was inactive.

With `Nc1ccc2c(c1)C(=O)c1ccccc1C2=O`, the outcome in experiment [1], in experiment [2], in experiment [4], in experiment [5], in experiment [6] and in experiment [8] was inactive. Moreover, the outcome in [9] was inactive. Besides, the AC50 in experiment [3] is 3.98 µM (active).
